The campaign covered roughly 39,000 compounds. About 3,300 (8.5%) were called active. For the sample, actives were picked, then their nearest neighbours and some compounds at random.
System: HepG2
Assay: cytotoxicity call (relative viability < 0.9)
Details: 10 µM

Row | Structure (SMILES) | cytotoxicity call
1 | C[C@H]1CN([C@@H](C)CO)C(=O)CCCn2cc(nn2)CO[C@H]1CN(C)Cc1ccc(C(=O)Nc2ccccc2N)cc1 | inactive
2 | CCS(=O)(=O)N[C@@H]1C=C[C@H](CC(=O)NCc2ccccn2)O[C@@H]1CO | inactive
3 | COc1ccc(S(=O)(=O)Nc2ccc3c(c2)CC(=O)N([C@@H](C)CO)C[C@H](C)[C@H](CN(C)C)O3)cc1 | inactive
4 | Cc1ccc(S(=O)(=O)Nc2ccc3c(c2)CC(=O)N([C@@H](C)CO)C[C@@H](C)[C@@H](CN(C)S(=O)(=O)c2c(C)noc2C)O3)cc1 | inactive
5 | C[C@H]1CN([C@@H](C)CO)C(=O)c2cc(C3=CCCC3)cnc2O[C@H]1CN(C)C(=O)Nc1ccc(C(F)(F)F)cc1 | active
6 | C[C@@H]1CN([C@H](C)CO)C(=O)c2cccc(NC(=O)Nc3ccc(C(F)(F)F)cc3)c2O[C@H]1CN(C)Cc1ccccc1 | inactive
7 | C[C@@H]1CN([C@H](C)CO)C(=O)c2cc(NC(=O)Nc3cccc4ccccc34)ccc2O[C@H]1CN(C)C(=O)Nc1ccc2c(c1)OCO2 | inactive
8 | COc1ccc([Si](C)(C)[C@@H]2[C@@H](CCn3cc([C@H](O)c4ccccc4)nn3)O[C@]3(C(=O)N(Cc4cccc(N5C(=O)c6cccc7cccc5c67)c4)c4ccccc43)[C@H]2C)cc1 | inactive
9 | NC(=O)c1ccc2nc(-c3ccc(C4(N)CCC4)cc3)c(-c3ccccc3)n2n1 | inactive
10 | CO[C@@H]1CN(C)C(=O)c2cc(NC(=O)NC3CCCCC3)ccc2OC[C@H](C)N(CCc2ccccc2)C[C@@H]1C | inactive
11 | COc1ccc(S(=O)(=O)Nc2ccc3c(c2)C(=O)N([C@@H](C)CO)C[C@H](C)[C@@H](CN(C)Cc2ccc(Cl)c(Cl)c2)OCCCC[C@H](C)O3)cc1 | active
12 | CC(O)C(=O)Nc1c(I)c(C(=O)NC(CO)CO)c(I)c(C(=O)NC(CO)CO)c1I (configuration not stated) | inactive
13 | C[C@@H]1CN([C@H](C)CO)C(=O)Cc2cc(NC(=O)Nc3ccc(C(F)(F)F)cc3)ccc2O[C@H]1CN(C)S(C)(=O)=O | inactive
14 | COc1ccc([Si](C)(C)[C@@H]2[C@@H](CCn3cc(CCO)nn3)O[C@]3(C(=O)N(C)c4ccccc43)[C@H]2C)cc1 | inactive
15 | CN(C)CC(=O)N[C@H]1CC[C@@H](CC(=O)NCCN2CCCCC2)O[C@@H]1CO | inactive
16 | COc1ccc(C#Cc2ccc3c(c2)[C@]2(C(=O)N3)[C@H](C(=O)N3CCN(c4ncccn4)CC3)[C@H]3C(=O)O[C@H](c4ccccc4)[C@H](c4ccccc4)N3[C@@H]2c2ccccc2OCCO)cc1 | inactive
17 | C[C@H](CO)N1C[C@H](C)[C@H](CN(C)S(C)(=O)=O)Oc2ncc(Br)cc2C1=O | inactive
